Data: PubChem BioAssay AID686978 (National Center for Advancing Translational Sciences (NCATS), 2013)
Among all 420,000 compounds or so, about 64,000 (15%) were called active. Roughly 27% stayed inconclusive and do not appear here. Calls follow the shape of the dose curve; as a rule, active = well fitted inhibition curve with a large enough effect; inconclusive = small, poorly fitted or top-dose-only effect; inactive = flat fitted curve, though single readings scatter. Only a sample is shown.

Experiment: qHTS for Inhibitors of human tyrosyl-DNA phosphodiesterase 1 (TDP1): qHTS in cells in absence of CPT; also: nearly all actives have a fitted effect of over 55% in size
Details: DT40 Tdp1-/- hTDP1 cells, no CPT, ATP luminescence, 48 h; activity change, negative = growth inhibition: at 46.2 µM (top of the series)
In short: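 No-CPT arm: Tdp1-/-;hTDP1 DT40 cells (400/well) plus compounds, incubated ≥48 hr at 37 °C. Readout CellTiter-Glo luminescence.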
% is scaled to controls: 0 for no effect and ±100 for the full control effect; potency is read from the fitted curve at half-maximal effect.

Row | Structure (SMILES) | activity change, negative = growth inhibition | Potency
1 | CCOC(=O)Cc1cc(=O)[nH]c(/N=C(\N)Nc2ccc(OC)cc2)n1 | -6.58% (inactive) | 
2 | Cc1cc(NC(=O)CSc2nc(=O)cc(N)n2-c2ccc(F)cc2)no1 | 9.07% (inactive) | 
3 | O=C(CSc1nnnn1C1CCCC1)Nc1ccc2c(c1)OCCO2 | 0.417% (inactive) | 
4 | CCOC(=O)c1c(NC(=O)CCl)sc(C(=O)N(CC)CC)c1C |  | 13 µM (active)
5 | Cc1ccccc1CNC(=O)C1CCCN(S(=O)(=O)N(C)c2ccc(F)cc2)C1 (stereo not drawn) |  | 18.4 µM (active)
6 | O=C(c1cc2cc(F)ccc2[nH]1)N1CCN(c2ccc(F)cc2)CC1 | 7.44% (inactive) | 
7 | O=c1c(-c2ccccc2)cnc2n1CCS2 | 19.4% (inactive) | 
8 | C=CCN(CC=C)C(=O)COC(=O)c1n[nH]c2ccccc12 | 2.16% (inactive) | 
9 | CC1CCCC(NC(=O)CSc2nccn2C)C1C (stereo not drawn) | -6.17% (inactive) | 
10 | Cc1ccc(NC(=S)NCCc2ccc(Cl)cc2)c(C)c1 |  | 18.4 µM (active)
11 | Cc1ccc(C)c2[nH]c(=O)c(CCNC(=O)c3cccs3)cc12 | -24.4% (inactive) | 
12 | CCCCCCSc1nsc(N)n1 | -28% (inactive) | 
13 | CC(=O)Nc1ccc(NC(=O)COc2ncnc3ccccc23)cc1 | -12.7% (inactive) | 
14 | CC1Cc2cc(/C(O)=C3\C(=O)C(=O)N(Cc4cccnc4)C3c3ccccc3F)ccc2O1 (stereo not drawn) | 37.3% (inactive) | 
15 | Cc1cc(NC(=O)CCC(=O)N(CC(=O)NC2CCCC2)c2ccc(F)cc2)no1 | 3.57% (inactive) | 
16 | Cc1cc2nc(SCCN3CCOCC3)[nH]c2cc1C | -12.7% (inactive) | 
17 | COc1nc(-c2ccc(Cl)cc2)ccc1-c1noc(-c2cccs2)n1 | -8.38% (inactive) | 
18 | CCOC(=O)C(C(=O)OCC)C(C#N)c1ccccc1 (stereo not drawn) | -14.2% (inactive) | 
19 | COCCNC(=O)COc1ccc(C)c(C)c1 | -9.12% (inactive) | 
20 | C/C(CC(=O)Nc1ccc(C)cc1C)=N\NC(=O)C(C)C | 8.43% (inactive) | 
21 | COc1cccc(NC(=O)CN(C)CC(=O)Nc2ccc3c(c2)CCC3)c1 | -4% (inactive) | 
22 | COc1ccc([C@H]2CC(=O)C=C(c3ccc(C)cc3)C2)cc1 | -27.9% (inactive) | 
23 | O=C(NCCN1CCOCC1)[C@H](Cc1ccccc1)N1C(=O)c2ccccc2C1=O | -28.8% (inactive) | 
24 | O=C(NCCCn1ccnc1)C(=O)c1cn(CC(=O)N2CCCCCC2)c2ccccc12 | -0.34% (inactive) | 
25 | CCN(CC)CCn1c(N)c(S(=O)(=O)c2ccccc2)c2nc3ccccc3nc21 |  | 18.4 µM (active)
26 | Cc1cccc[n+]1CC(=O)c1ccccc1 | 0.748% (inactive) | 

Row | Structure (SMILES) | activity change, negative = growth inhibition | Potency
27 | CC1CC1C(=O)OCC(=O)Nc1cccc(F)c1 (stereo not drawn) | 7.03% (inactive) | 
28 | O=C(CSc1nccc(=O)[nH]1)Nc1ccc(N2CCOCC2)c(Cl)c1 | -14.9% (inactive) | 
29 | CN(C)S(=O)(=O)c1cccc(NC(=O)COC(=O)c2cc(=O)[nH]c(=O)[nH]2)c1 | -3.13% (inactive) | 
30 | CC(C)S(=O)(=O)c1csc(NC(=O)Nc2ccc(Cl)cc2)c1Cl |  | 16.4 µM (active)
31 | CCOC(=O)c1sc2nc(CSCC(=O)OCc3ccc(C(=O)OC)o3)[nH]c(=O)c2c1C | -10.1% (inactive) | 
32 | CCOC(=O)C1=C(C)NC(C)=C(C(=O)OCC)C1c1ccccn1 | 1.59% (inactive) | 
33 | Cc1ccc2[nH]c(=O)c(CN(C)S(=O)(=O)c3cccc4nonc34)cc2c1 | 4.78% (inactive) | 
34 | CCOC(=O)c1cnc(-n2nc(C)cc2C)nc1-n1nc(C)cc1C | -15.7% (inactive) | 
35 | COc1cc(C(=O)N[C@@H](C)C(=O)NCc2ccco2)cc(OC)c1OC | -2.61% (inactive) | 
36 | Clc1ccc(Cn2ncc3c(NCc4cccnc4)ncnc32)cc1 |  | 20.6 µM (active)
37 | Cc1nnc(SC(C(=O)c2ccccc2)c2ccccc2)[nH]c1=O (stereo not drawn) | -3.13% (inactive) | 
38 | C=CCSC1=C(C#N)C(c2cc(Br)c(O)c(OC)c2)CC(=O)N1 (stereo not drawn) | -1.88% (inactive) | 
39 | O=C(CSc1nc(-c2cccc(F)c2)[nH]c1-c1ccccc1)Nc1ccc2c(c1)OCO2 |  | 10.3 µM (active)
40 | CC(=O)N(c1ccc2oc(=O)sc2c1)S(=O)(=O)c1ccc(C)cc1 |  | 16.4 µM (active)
41 | Cc1ccc(NC(=O)c2csc3c2CCCC3)cc1 | -10.6% (inactive) | 
42 | Cc1csc(SCC(=O)Nc2sccc2C#N)n1 | -11.8% (inactive) | 
43 | CCc1cc(-c2nnc(SCC(=O)NC3CC3)n2C)cs1 | 1.5% (inactive) | 
44 | Nc1nonc1C(=O)NCCc1ccccc1 | 2.03% (inactive) | 
45 | CCOC(=O)c1c(NC(=O)c2ccc(S(=O)(=O)N(C)CC3CCCO3)cc2)sc2c1CC(C)(C)NC2(C)C (stereo not drawn) | -27.4% (inactive) | 
46 | Cc1ccc(CNC(=O)c2ccc(CS(=O)Cc3cccc(Cl)c3)o2)cc1 (stereo not drawn) | -6.34% (inactive) | 
47 | CSc1ccc(CCNC(=O)C2CCN(c3nnc(-n4cccc4)s3)CC2)cc1 | -17% (inactive) | 
48 | COc1ccc(NC(=O)CNc2cc(S(=O)(=O)N3CCOCC3)ccc2N2CCOCC2)c(OC)c1 | 2.99% (inactive) | 
49 | CN(C)c1ccc(/C=C/c2c3ccccc3nc3ccccc23)cc1 |  | 12.6 µM (active)
50 | Cc1nc(Cl)c2oc3ccccc3c2n1 | 10.8% (inactive) | 
51 | CCN(Cc1ccncc1)C(=O)[C@@H](CO)c1ccccc1 | 2.72% (inactive) | 
52 | CCC1=Nc2cc(C(=O)NCC(C)c3ccccc3)ccc2Sc2ccc(C)cc21 (stereo not drawn) |  | 23.1 µM (active)

Row | Structure (SMILES) | activity change, negative = growth inhibition | Potency
53 | FC(F)(F)c1cc(-c2ccco2)nc(N2CCOCC2)n1 | -20.7% (inactive) | 
54 | COC(=O)C1=C(C)NC(=O)/C1=C/c1ccc(CNS(=O)(=O)c2ccc(C)cc2)o1 | -16.5% (inactive) | 
55 | Cc1csc(=NC(=O)c2ccccc2)n1CCO | -16.2% (inactive) | 
56 | COc1cccc(NC(=O)NCc2ccc(F)cc2)c1 | -8.3% (inactive) | 
57 | COc1ccccc1OCCCC(=O)Nc1ccc2c(c1)OCCO2 | -24.4% (inactive) | 
58 | CC1(C(=O)NCc2ccccc2)CN(S(C)(=O)=O)CC(=O)N1CC(F)(F)F (stereo not drawn) | -11.4% (inactive) | 
59 | CCC(O)C1CCN(Cc2cn(-c3ccc(OC)cc3)nc2-c2cccc(F)c2)CC1 (stereo not drawn) |  | 20.6 µM (active)
60 | Cc1sc2nc(CC(N)=O)[nH]c(=O)c2c1-c1ccccc1 | 1.96% (inactive) | 
61 | Cc1ccc(-c2nn(-c3ccccc3)cc2C(=O)NC2CCC(O)CC2)cc1 (stereo not drawn) | -23.4% (inactive) | 
62 | Cc1cccc(NS(=O)(=O)c2ccc([N+](=O)[O-])cc2)n1 | -3.46% (inactive) | 
63 | Cc1ccc(NC(=O)C(C)OC(=O)Cc2c[nH]c3ccccc23)cc1S(=O)(=O)N1CCOCC1 (stereo not drawn) | -5.52% (inactive) | 
64 | CN(C)c1nc(NN)nc(Nc2ccc(F)cc2)n1 | -27% (inactive) | 
65 | COc1ccc2[nH]cc(CCNc3cc(-c4ccccc4CN(C)C)ncn3)c2c1 | -17.5% (inactive) | 
66 | O=C(/C=C\NCC(=O)c1ccccc1)c1ccccc1 | -16.2% (inactive) | 
67 | CSc1nc(-c2ccco2)nn1C(=O)c1ccccc1Cl | -11.7% (inactive) | 
68 | COc1ccc2cc(C(=O)O)n(CC(=O)c3ccccc3)c2c1 | 12.2% (inactive) | 
69 | O=C(Nc1ccncc1)c1ccc(Cl)c([N+](=O)[O-])c1 |  | 14.6 µM (active)
70 | Cc1cc(C)cc(NC(=O)NC2CCCCCCC2)c1 | 3.43% (inactive) | 
71 | Cc1cc(C)cc(CN2CCc3nnc(C(NS(C)(=O)=O)C(C)C)n3CC2)c1 (stereo not drawn) | -16.9% (inactive) | 
72 | CN1CCNC(=O)C1CC(=O)NCCC1=CCCCC1 (stereo not drawn) | 2.56% (inactive) | 
73 | COc1cc(CNc2ncn[nH]2)ccc1OCc1ccccc1C | -14.2% (inactive) | 
74 | COc1ccc(S(=O)(=O)N2CCC(C(=O)NCCC(=O)NCc3cccc(OC)c3)CC2)cc1 | -0.479% (inactive) | 
75 | CCc1c(C)nc(SCC(=O)NC2CCCC2)[nH]c1=O | 5.26% (inactive) | 
76 | COc1ccccc1-c1nn(Cc2ccccc2)cc1C(=O)N1CCN(c2ncccn2)CC1 |  | 16.4 µM (active)
77 | CCOc1ccc(S(=O)(=O)Nc2nc3cc(OC)ccc3s2)cc1 | 4.1% (inactive) | 
78 | COc1ccc(Br)cc1C1CC(=O)Nc2c1c(C)nn2-c1nc(C)cc(C)n1 (stereo not drawn) |  | 18.4 µM (active)

Row | Structure (SMILES) | activity change, negative = growth inhibition | Potency
79 | COc1cc(/C=C/C(=O)OCC(=O)NC2CC2)cc(OC)c1OC | -6.43% (inactive) | 
80 | Cc1ccc2c(Cl)c(C(=O)Nc3nn[nH]n3)sc2c1 | -28.5% (inactive) | 
81 | Cc1cccc(NS(=O)(=O)c2ccc(-c3cnc(C4CC4)o3)cc2)c1 |  | 0.58 µM (active)
82 | Cc1cccc(CCNC(=O)Cn2ncc3c([nH]c4ccc(C)cc43)c2=O)c1 | -16.7% (inactive) | 
83 | CC(C)(C)Nc1nc(-c2ccccn2)nc2ccccc12 |  | 4.11 µM (active)
84 | Cc1noc(C)c1C(=O)NCCc1ccc(S(N)(=O)=O)cc1 | 7.32% (inactive) | 
85 | COc1ccc([N+](=O)[O-])cc1NCC(=O)c1ccc(C)cc1 | -24.8% (inactive) | 
86 | Cc1ccc(S(=O)(=O)c2nnn3c2nc(N2CCN(c4ccccn4)CC2)c2ccccc23)cc1 | 0.726% (inactive) | 
87 | C/C(=N\Nc1ccc(S(N)(=O)=O)cc1[N+](=O)[O-])c1cccs1 | -0.0475% (inactive) | 
88 | Cc1ccc(OCC(=O)NC(C)c2ccccc2)c([N+](=O)[O-])n1 (stereo not drawn) | -5.01% (inactive) | 
89 | COc1cccc(NC(=O)CN(C)C(=O)CSCc2nc3scc(-c4cccs4)c3c(=O)[nH]2)c1 | 1.04% (inactive) | 
90 | COc1ccc(NC(=O)C2CCCN(S(=O)(=O)c3cccc4cccnc34)C2)cc1OC (stereo not drawn) | -70.6% (inactive) | 
91 | Cn1c(C(=O)N2CCC(C(N)=O)CC2)cc2c(=O)n(C)c3ccccc3c21 | -19% (inactive) | 
92 | OCCNc1nc(Nc2ccc(Cl)c(Cl)c2)nc2ccccc12 |  | 16.4 µM (active)
93 | CCn1cc(NC(=O)Nc2ccc(OC)c(OC)c2)c(C(N)=O)n1 | -6.75% (inactive) | 
94 | CN1CCN(C(=O)CCc2ncc(C(F)(F)F)cc2Cl)CC1 | -0.628% (inactive) | 
95 | CC1=NCCN1S(=O)(=O)c1ccc(Br)c(C)c1 | -20.7% (inactive) | 
96 | COc1ccc(N(CC(=O)NC2CCCC2)C(=O)CS(=O)CC(=O)Nc2ccc3c(c2)OCO3)cc1 (stereo not drawn) | 17.1% (inactive) | 
97 | CC(C)(C)C(=O)CSc1nc2ccccc2o1 | -1.1% (inactive) | 
98 | O=C(O)COc1ccc(/C=N/O)cc1Br | -14.4% (inactive) | 
99 | Cc1ccc(S(=O)(=O)N(C)C)cc1NC(=O)C(C)OC(=O)c1ccc2ccccc2n1 (stereo not drawn) | -0.989% (inactive) | 
100 | CC(C)CNc1ncnc2c1nnn2C | -1.79% (inactive) | 
101 | O=C(CSC(=S)N1CCOCC1)c1cc(Br)cc(Br)c1O | -13.5% (inactive) | 
102 | CCN(CC)CCCSc1nc2ccccc2s1 | -17.6% (inactive) | 
103 | Oc1ccc(N=Nc2nccs2)c(O)c1 |  | 20.6 µM (active)
